MITF TRPM1 HTS: MITF TRPM1 promoter activation in melanoma cells. SK-MEL-5 TRPM1-promoter luciferase, 24 h; % of positive control, neutral wells = 0. activation, % at 12.5 µM. 300,000 compounds, 0.75% hits. AID 588334;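 active means mean activation of at least 80% with every replicate also reaching 80%; inconclusive means mean reaches 80% but some replicate falls short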;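 further: 0% = neutral control wells and 100% = parthenolide positive control wells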
Ecoli rRNA inh: selective bacterial rRNA inhibition in E. coli; GFP signal change (wild-type ribosome), % (test concentration not listed); E. coli WT GFP vs humanized-ribosome RFP mutants, fluorescence, 24 h; hits give low values; DMSO median 0, no signal -100; 350,000 compounds, 1.6% hits;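 active means significant combined selectivity score with lowered wild-type GFP, culture density cut under 30%, mutant RFP and density less affected; inactive means any of these conditions unmet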
esBAF inh: SWI/SNF esBAF complex inhibition. 350,000 compounds, 2% hits. reporter increase, % at 12.5 µM. mouse ES cells, Bmi1-luciferase knock-in reporter, 24 h; 100% = twice the neutral-well signal; in the data active means activation above about 40%; inconclusive means no clear call, values can overlap the other calls;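 further: 0% = median of the plate's neutral control wells and 100% = double that signal; a rise in the Bmi1 reporter signal indicates esBAF inhibition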
Wnt act: activates Wnt/beta-catenin signaling in a reporter cell assay; 300,000 compounds, 1.2% hits; activation, % at 9.35 µM; activator, plate reader; in the data active means activation above about 30%, passing the limit was not always enough; inconclusive means no clear call, values can overlap the other calls;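 further: 0% = neutral control wells and 100% = positive control wells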
MLL AF4-AF9 inh: inhibitors of human MLL-AF4/AF9 interaction | AlphaScreen, biotin-AF4 peptide binding to FLAG-AF9 | inhibition, % at 10 µM | 350,000 compounds, 0.47% hits;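 active means every replicate reaching a set inhibition limit, whatever the replicate mean, cut at about 25% in these data; inconclusive means mean inhibition reaches that limit but some replicates miss it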;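 further: 0% = plate neutral control median and 100% = total signal loss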
Target sequence (P42568 whole entry, looked up): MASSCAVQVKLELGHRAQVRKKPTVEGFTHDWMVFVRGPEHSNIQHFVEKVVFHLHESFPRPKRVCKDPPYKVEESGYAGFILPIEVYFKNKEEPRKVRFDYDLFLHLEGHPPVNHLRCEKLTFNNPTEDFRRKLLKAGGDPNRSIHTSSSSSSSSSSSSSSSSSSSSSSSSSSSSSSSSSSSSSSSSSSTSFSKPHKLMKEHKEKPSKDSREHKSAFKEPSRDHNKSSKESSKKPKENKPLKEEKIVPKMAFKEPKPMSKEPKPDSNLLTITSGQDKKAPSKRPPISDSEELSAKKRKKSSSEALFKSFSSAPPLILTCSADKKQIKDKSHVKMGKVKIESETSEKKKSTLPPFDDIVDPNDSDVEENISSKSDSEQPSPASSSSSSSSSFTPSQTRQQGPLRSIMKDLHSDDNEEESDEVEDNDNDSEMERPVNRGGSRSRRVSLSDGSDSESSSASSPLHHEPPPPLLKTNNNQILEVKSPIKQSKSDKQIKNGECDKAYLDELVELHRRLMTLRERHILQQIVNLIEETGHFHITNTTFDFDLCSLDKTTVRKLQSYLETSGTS
AID977621: growth inhibition of wild-type GFP E. coli, dose response, H69 mutant RFP, cherry-pick. shares compounds with Ecoli rRNA inh. 1,900 tested, under 10 active. activity change, negative = inhibition at 50 µM. AID 977621. E. coli wild-type GFP strain growth, fluorescence, 24 h;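 active means Wild-type ribosome reporter drop at least double the humanized mutant ribosome reporter drop, growth loss under a set limit; inconclusive means no clear call, values can overlap the other calls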;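 further: wild-type GFP and H69 mutant RFP strains grown together 50/50 in each well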
AID977628: E. coli growth inhibition, wild-type GFP versus h24 humanized RFP strain, dose response, h24 mutant RFP vs wild-type GFP, cherry-pick. shares compounds with Ecoli rRNA inh. E. coli WT GFP strain growth, fluorescence, 24 h. activity change, negative = inhibition at 50 µM. 1,900 tested, under 10 active;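 active means compound lowering the normal-ribosome reporter at least twice as much as the humanized-ribosome reporter, growth loss under a set limit; inconclusive means no clear call, values can overlap the other calls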;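 further: wild-type GFP and h24 humanized RFP strains co-cultured 1 to 1 per well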
* = called active by the depositor. Compounds with a hit are over-represented: about 3.7% of the library has one in this group of screens.

Results for CC(C)(C)NC(=O)CC(CC(=O)O)c1ccccc1 (stereo not given) ?
MITF TRPM1 HTS: -5; Ecoli rRNA inh: 14; esBAF inh: -1; Wnt act: -3; MLL AF4-AF9 inh: -2

Results for Nc1[nH]c(C(=O)c2ccccc2)c(-c2ccc(Cl)cc2)c1C(=O)NCCc1c[nH]c2ccccc12 ?
Ecoli rRNA inh: -19*; Wnt act: 15; MLL AF4-AF9 inh: 1; AID977621: -13

How did CCN(Cc1ccccc1)C(=O)COC(=O)c1cc(Cl)nc(Cl)c1 do in these assays?
MITF TRPM1 HTS: 7; Ecoli rRNA inh: -35*; Wnt act: 0; MLL AF4-AF9 inh: 4; AID977621: -18; AID977628: -4.4

How did Cc1cccc(C)c1-n1nnnc1C1(C)CCC(=O)N1Cc1cccs1 (stereo not given) do in these assays?
Ecoli rRNA inh: -21*; Wnt act: 0; MLL AF4-AF9 inh: -1; AID977621: -26

How did Nc1nc2ccccc2n1C(=O)c1ccccc1 do in these assays?
MITF TRPM1 HTS: -1; Ecoli rRNA inh: -15; Wnt act: -5; MLL AF4-AF9 inh: 1

What do the screens show for `CC(=O)c1ccc(OCCCCOc2ccc(C(C)=O)cc2)cc1`?
Ecoli rRNA inh: 5; esBAF inh: 10; Wnt act: 1; MLL AF4-AF9 inh: 0

What do the screens show for `O=C(Cc1c(F)cccc1Cl)N(Cc1ccccc1)c1ccccn1`?
MITF TRPM1 HTS: -2; Ecoli rRNA inh: -21*; Wnt act: -1; MLL AF4-AF9 inh: -8; AID977621: 5; AID977628: -5.9

How did CC(C)c1cc(C(N)=O)c(NC(=O)C2CCC2)s1 do in these assays?
MITF TRPM1 HTS: -5; Ecoli rRNA inh: -24*; Wnt act: -2; MLL AF4-AF9 inh: -13; AID977621: inconclusive

What do the screens show for `O=C(CSc1nnc(-c2ccccc2F)n1C1CC1)Nc1cccnc1Cl`?
MITF TRPM1 HTS: -5; Ecoli rRNA inh: -16*; Wnt act: 0; MLL AF4-AF9 inh: -1; AID977621: -8.9; AID977628: -6.6

Results for CS(=O)(=O)N1CC2CCCN2c2ccc(C(F)(F)F)cc21 (stereo not given) ?
MITF TRPM1 HTS: 8; Ecoli rRNA inh: -33*; esBAF inh: 8; Wnt act: -2; MLL AF4-AF9 inh: 0; AID977621: -1.4; AID977628: -2.8

What do the screens show for `Cc1ccc(S(=O)(=O)Nc2ccc3c(c2)C(=O)N([C@@H](C)CO)C[C@@H](C)[C@H](CN(C)C(=O)c2ccccc2)OCCCC[C@@H](C)O3)cc1`?
Ecoli rRNA inh: -23*; esBAF inh: 8; MLL AF4-AF9 inh: -1; AID977621: 8.2; AID977628: 1.2

How did CC(C)c1nc2c(c(=O)n(C)c(=O)n2C)n1C do in these assays?
MITF TRPM1 HTS: 1; Ecoli rRNA inh: 0; Wnt act: 1; MLL AF4-AF9 inh: -2

Results for Cc1ccc(S(=O)(=O)NCCC(=O)OCC(=O)Nc2cccc(Cl)c2)cc1 ?
MITF TRPM1 HTS: 11; esBAF inh: 1; Wnt act: -4; MLL AF4-AF9 inh: 0

Results for COc1ccc(NC(=O)Nc2cccc3c2O[C@H](CN(C)S(=O)(=O)c2ccc(Cl)cc2)[C@H](C)CN([C@H](C)CO)C3=O)cc1 ?
Ecoli rRNA inh: -18; esBAF inh: 8; MLL AF4-AF9 inh: 0; AID977621: -15; AID977628: inconclusive

What do the screens show for `O=C(Nc1ccc2nsnc2c1)N1CCCCC1`?
MITF TRPM1 HTS: 19; esBAF inh: 19; Wnt act: 10

What do the screens show for `C[C@@H]1CCCCO[C@@H](CN(C)C(=O)c2ccncc2)[C@H](C)CN([C@@H](C)CO)C(=O)c2cc(NS(=O)(=O)c3ccccc3)ccc2O1`?
Ecoli rRNA inh: -4; esBAF inh: 2; MLL AF4-AF9 inh: -2

What do the screens show for `CCOC(=O)c1sc(NC(=O)c2ccc(OC(C)=O)cc2)nc1C`?
MITF TRPM1 HTS: 30; Ecoli rRNA inh: 6; Wnt act: 1; MLL AF4-AF9 inh: -1

Results for O=C(c1cc(C(=O)N2CCOCC2)c2nc3ccccc3n2c1)c1cc(Cl)cc(Cl)c1O ?
MITF TRPM1 HTS: 7; Ecoli rRNA inh: -18*; esBAF inh: -7; Wnt act: 1; MLL AF4-AF9 inh: 27*; AID977628: inconclusive
